Among the test systems are T-47D breast; BT-549 breast; MDA-MB-435 melanoma; SW-620 colon; MCF7 breast; HCT-116 colon; HCC-2998 colon; KM12 colon.
What all share (assay): NCI-60 one-dose screen, 48 h (100 = growth as untreated, 0 = no growth, -100 = all killed)
Conditions in all cases: 10 µM unless noted

The structures appear in SMILES notation. About 83,000 compounds went through this panel and 20% of them were active in at least one assay; those are over-represented in the sample as a whole.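 Percent growth is the endpoint: 0 to 100 indicates growth inhibition (40 means 60% inhibition), 0 means no net growth, and negative values indicate cell death.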 A number with no mark means an inactive call. Active and inactive are the calls of the source. Rule for the calls: active = growth percent below 10; inactive = the rest.

Regarding `COc1ccc(C2CC(c3cccc(Nc4ccncc4)c3)=NN2c2ccc(Cl)cc2)cc1` (configuration not stated), the growth is 65.7% with T-47D breast; 105% in the assay on BT-549 breast; -85.4% (active) in the assay on MDA-MB-435 melanoma; -89.4% (active) in the assay with SW-620 colon; -16.8% (active) in the assay on MCF7 breast; 108% in the assay with HCT-116 colon. Besides, the growth was -13.5% (active) with HCC-2998 colon and -72.1% (active) in the assay with KM12 colon.

As to `CN1CCN(CC#CCNC(=O)[C@]23CCC(C)(C)C[C@H]2C2=CC[C@@H]4[C@@]5(C)Cc6c([nH]c7ccccc67)C(C)(C)[C@@H]5CC[C@@]4(C)[C@]2(C)CC3)CC1`, the growth in the assay on T-47D breast was 94.4%; with BT-549 breast, 101%; in the assay with MDA-MB-435 melanoma, 47.2%; with SW-620 colon, 46.8%; with MCF7 breast it was 32.4%; in the assay on HCT-116 colon, 22.5%. For the same molecule, the results for the growth in the assay with HCC-2998 colon and in the assay on KM12 colon were 80% and 52.3%, respectively.

Turning to `COc1ccc(NC(=O)c2sc3nc(C)c(C(O)c4ccc(OC)cc4)cc3c2N)cc1` (configuration not stated), the growth was 56.8% in the assay on T-47D breast; 28.8% with BT-549 breast; -2.11% (active) in the assay with MDA-MB-435 melanoma; 33.8% with SW-620 colon; 13.7% in the assay with MCF7 breast; 15.3% in the assay on HCT-116 colon. Moreover, the growth in the assay with HCC-2998 colon is 20.4%; in the assay with KM12 colon, 20.7%.

`COc1nc(N)nc(-n2c(-c3ccc(C)cc3)nc3ccccc32)c1NCc1ccc(C)cc1`: the growth in the assay on T-47D breast was 79%; with BT-549 breast it was 101%; in the assay with MDA-MB-435 melanoma, 102%; with SW-620 colon, 98.1%; in the assay on MCF7 breast, 91.8%; with HCT-116 colon, 84.5%. Also, the growth was 103% in the assay on HCC-2998 colon and 89.6% in the assay on KM12 colon.

As for `CCC(C)C(N)C(=O)NNc1n[nH]c(=S)n1N` (configuration not stated), the growth in the assay with T-47D breast was 104%; in the assay with BT-549 breast it was 104%; with MDA-MB-435 melanoma it was 103%; in the assay on SW-620 colon, 96.9%; in the assay with MCF7 breast it was 96.9%; in the assay with HCT-116 colon, 108%. The values for the growth with HCC-2998 colon and in the assay with KM12 colon were 106% and 104%, respectively.

Turning to `COc1ccc(-n2cc(-c3cc(OC)c(OC)c(OC)c3)n(C(C)=O)c2=O)cc1`, the growth was 77.2% in the assay on T-47D breast; 100% in the assay on BT-549 breast; 84.3% in the assay with MDA-MB-435 melanoma; 98.1% in the assay on SW-620 colon; 71.5% with MCF7 breast; 94% in the assay with HCT-116 colon. The growth in the assay with HCC-2998 colon was 108%; with KM12 colon it was 85%.

For the molecule `N#Cc1c(NC(=O)c2cccc(Br)c2)sc2c1CCCC2`, the growth with T-47D breast is 77.9%; with BT-549 breast, 96.7%; with MDA-MB-435 melanoma, 10.8%; in the assay on SW-620 colon it was 50.5%; with MCF7 breast it was 51.8%; in the assay with HCT-116 colon, 74.9%. Also, the figures for the growth in the assay with HCC-2998 colon and with KM12 colon were 94.7% and 69.5%, respectively.

Take `Cc1c(C(=O)NO)sc2ncnc(Nc3ccc(NC(=S)Nc4ccccc4)cc3)c12`: the growth in the assay on T-47D breast was 113%; in the assay with BT-549 breast it was 106%; in the assay with MDA-MB-435 melanoma, 101%; in the assay with SW-620 colon it was 105%; in the assay on MCF7 breast it was 95.3%; in the assay on HCT-116 colon it was 105%. Also, the growth is 99.9% in the assay with HCC-2998 colon and 102% in the assay on KM12 colon.

Regarding `COc1ccc(-c2nc(SCCC(C)C)nc(N/N=C(/C)c3ccc(C)cc3)c2C#N)cc1`, the growth in the assay on T-47D breast is 87.1%; with BT-549 breast it was 91%; in the assay on MDA-MB-435 melanoma, 103%; with SW-620 colon it was 95.2%; in the assay on MCF7 breast it was 91.4%; with HCT-116 colon it was 93.2%. The growth was 99% in the assay with HCC-2998 colon and 93.5% in the assay on KM12 colon.

As for `Nc1c(C(=O)Nc2cccc3ccncc23)sc2nc3c(cc12)C(=O)CCC3`, the growth is 48.5% in the assay on T-47D breast; 50.6% in the assay with BT-549 breast; -35% (active) in the assay with MDA-MB-435 melanoma; 31.1% with SW-620 colon; 21.5% in the assay with MCF7 breast; 43.4% in the assay on HCT-116 colon. In addition, the growth is 77.2% in the assay on HCC-2998 colon and 30.8% with KM12 colon.

`O=C(N/N=C/c1cccc(O)c1)c1ccccc1Nc1cccc(C(F)(F)F)c1`: the growth in the assay with T-47D breast was 52%; in the assay with BT-549 breast, 67.3%; with MDA-MB-435 melanoma, 88.8%; with SW-620 colon, 95.1%; with MCF7 breast, 73.4%; with HCT-116 colon it was 83.4%. Besides, the growth in the assay with HCC-2998 colon was 82.7%; with KM12 colon, 81.5%.

In the case of `COc1ccc2c(c1)c(CC(=O)NCCOCCOCC(=O)Nc1ccc(OC)c(C(N)=O)c1O)c(C)n2C(=O)c1ccc(Cl)cc1`, the growth with T-47D breast was 81.3%; with BT-549 breast, 81.1%; with MDA-MB-435 melanoma, 104%; in the assay with SW-620 colon it was 99.4%; with MCF7 breast, 94.6%; with HCT-116 colon, 93.9%. The results for the growth in the assay on HCC-2998 colon and in the assay on KM12 colon were 93.5% and 99.4%, respectively.

In the case of `CC(=O)c1c[nH]c2ccc(-c3ccnc(Nc4ccc(NC(=O)C5CCCC5)c(CN5CCOCC5)c4)n3)cc12`, the growth in the assay with T-47D breast was -0.198% (active); with BT-549 breast, -7.17% (active); in the assay on MDA-MB-435 melanoma, -76% (active); with SW-620 colon it was 0.153% (active); in the assay on MCF7 breast, -38.1% (active); in the assay with HCT-116 colon, 0.944% (active). For the same molecule, the growth is -31.4% (active) with HCC-2998 colon and -64.1% (active) with KM12 colon.

Consider `CCCCCCCCCCN=C(N)N=C(N)N`, for which the growth with T-47D breast was 29.4%; with BT-549 breast, 15.6%; in the assay with MDA-MB-435 melanoma, 37.7%; with SW-620 colon, 58.5%; in the assay with MCF7 breast, 32.9%; with HCT-116 colon it was 41.9%. The results for the growth in the assay on HCC-2998 colon and in the assay with KM12 colon were 49.5% and 28.5%, respectively.
